The nature of experiment [1]: NCI Yeast Anticancer Drug Screen. Data for the rad50 strain (AID 155).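 Also: 0% = growth of vehicle-only cultures of the same strain.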 To be noted: S. cerevisiae rad50 strain growth inhibition, active compounds read high. Summed up:
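Cells are treated with compound, grown, and their growth is then scored against vehicle-only cultures of the same repair-deficient yeast strain.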

A short description of experiment [2]: NCI Yeast Anticancer Drug Screen. Data for the mec2-1 strain (AID 157). To be noted: S. cerevisiae mec2-1 strain, active compounds read high. Summed up:
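Growth inhibition is read against vehicle-treated controls after compound exposure of the mec2-1 yeast strain, which is defective in DNA damage repair or cell cycle control.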

Experiment [3] can be described thus: NCI Yeast Anticancer Drug Screen. Data for the sgs1 mgt1 strain (AID 161).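 Also: 0% = growth of cultures given vehicle only.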 As to conditions: S. cerevisiae sgs1 mgt1 strain, active compounds read high. Summed up: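 Percent growth inhibition was derived by comparing compound-exposed mutant yeast with vehicle-exposed cultures. The strain carries alterations in DNA damage repair.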
The nature of experiment [4]: NCI Yeast Anticancer Drug Screen. Data for the cln2 rad14 strain (AID 165).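 Also: 0% = growth equal to vehicle treated cultures.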 To be noted: S. cerevisiae cln2 rad14 strain, active compounds read high. Put shortly: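 Growth inhibition, relative to vehicle-treated controls, is the read-out. The test organism is a yeast strain with defined genetic alterations, cln2 rad14.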
A short description of experiment [5]: NCI Yeast Anticancer Drug Screen. Data for the bub3 strain (AID 167). To be noted: S. cerevisiae bub3 mutant strain, active compounds read high. Summed up: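 Part of a panel of yeast mutants defective in DNA damage repair or cell cycle regulation. Each strain is grown with compound, and inhibition is calculated relative to solvent-treated cultures.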
Experiment [6] can be described thus: NCI Yeast Anticancer Drug Screen. Data for the mlh1 rad18 strain (AID 175). As to conditions: S. cerevisiae mlh1 rad18 strain growth inhibition, active compounds read high. Put shortly: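 Cells of a genetically altered yeast strain, deficient in DNA damage repair, were treated with compound. Their growth was then compared with that of vehicle-treated cultures to give inhibition.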

Where [7] appears, read: at 5.0 µM (retest, dose inferred, filed as 0.5).
Setting [8] is: at 50.0 µM (retest, dose inferred, filed as 5.0).

The panel holds about 79,000 compounds, 15% with a hit somewhere; the sample as a whole holds those more often. Values without a mark were called inactive. Activity calls are given as the source filed them. Rule as the data show it: active = growth inhibition above about 70%; inactive = the rest.

We go through 9 compounds from PubChem BioAssay (NCI).

Regarding `O=C1C=C(Cl)C(=O)C(Cl)=C1`, the growth inhibition in experiment [1] (setting [7]) is 15%; in experiment [1] (setting [8]) it was 99% (active); in experiment [1] (at 50.0 µM), 99.4% (active); in experiment [2] (setting [7]), 23%; in experiment [2] (setting [8]), 99% (active); in experiment [2] (at 50.0 µM), 99.3% (active). Also, the growth inhibition in experiment [3] (setting [7]) was 7%; in experiment [3] (setting [8]) it was 99% (active); in experiment [3] (at 50.0 µM), 99.5% (active); in experiment [4] (setting [7]), 0%; in experiment [4] (setting [8]), 95% (active); in experiment [4] (at 50.0 µM), 91.5% (active). Also, the growth inhibition in experiment [5] (setting [7]) was 10%; in experiment [5] (setting [8]), 99% (active); in experiment [5] (at 50.0 µM), 99.3% (active); in experiment [6] (setting [7]) it was 20%; in experiment [6] (setting [8]) it was 99% (active); in experiment [6] (at 50.0 µM), 99.4% (active).

For the compound `CC(=O)c1cc2c(cc1O)C(C)(C)CCC2(C)C`, the growth inhibition in experiment [1] (setting [7]) is 3%; in experiment [1] (setting [8]), 3%; in experiment [1] (at 50.0 µM), 97.8% (active); in experiment [2] (setting [7]) it was 1%; in experiment [2] (setting [8]) it was 0%; in experiment [2] (at 50.0 µM), 98.7% (active). Further, the growth inhibition in experiment [3] (setting [7]) is 2%; in experiment [3] (setting [8]), 1%; in experiment [3] (at 50.0 µM) it was 47.7%; in experiment [4] (setting [7]) it was 0%; in experiment [4] (setting [8]) it was 0%; in experiment [4] (at 50.0 µM), 95.6% (active). For the same compound, the growth inhibition is 3% in experiment [5] (setting [7]); 7% in experiment [5] (setting [8]); 95% (active) in experiment [5] (at 50.0 µM); -2% in experiment [6] (setting [7]); -5% in experiment [6] (setting [8]); 98.8% (active) in experiment [6] (at 50.0 µM).

Consider `[pH]1p2[pH]p3p1p3[pH]2.c1cc[c]([Ge]([c]2ccccc2)[c]2ccccc2)cc1.c1cc[c]([Ge]([c]2ccccc2)[c]2ccccc2)cc1.c1cc[c]([Ge]([c]2ccccc2)[c]2ccccc2)cc1`, for which the growth inhibition in experiment [1] (setting [7]) was 10%; in experiment [1] (setting [8]), 82% (active); in experiment [1] (at 50.0 µM), 2.35%; in experiment [2] (setting [7]) it was 20%; in experiment [2] (setting [8]) it was 74% (active); in experiment [2] (at 50.0 µM), 59.3%. Also, the growth inhibition in experiment [3] (setting [7]) was 18%; in experiment [3] (setting [8]) it was 78% (active); in experiment [3] (at 50.0 µM), 4.75%; in experiment [4] (setting [7]), 8%; in experiment [4] (setting [8]), 44%; in experiment [4] (at 50.0 µM) it was 37.8%. The growth inhibition in experiment [5] (setting [7]) was 9%; in experiment [5] (setting [8]) it was 66%; in experiment [5] (at 50.0 µM), -1%; in experiment [6] (setting [7]), 19%; in experiment [6] (setting [8]), 71% (active); in experiment [6] (at 50.0 µM), 18.4%.

Turning to `COC(CNS(=O)(=O)c1ccccc1)[CH2][Hg][O]C(C)=O` (configuration not stated), the growth inhibition in experiment [1] (setting [7]) was 1%; in experiment [1] (setting [8]), -1%; in experiment [1] (at 50.0 µM), 99.5% (active); in experiment [2] (setting [7]) it was -3%; in experiment [2] (setting [8]), 13%; in experiment [2] (at 50.0 µM), 98.8% (active). Moreover, the growth inhibition in experiment [3] (setting [7]) is -5%; in experiment [3] (setting [8]), 19%; in experiment [3] (at 50.0 µM), 99.2% (active); in experiment [4] (setting [7]) it was -4%; in experiment [4] (setting [8]), 6%; in experiment [4] (at 50.0 µM) it was 99.1% (active). Moreover, the growth inhibition was 2% in experiment [5] (setting [7]); 4% in experiment [5] (setting [8]); 99.2% (active) in experiment [5] (at 50.0 µM); -2% in experiment [6] (setting [7]); 11% in experiment [6] (setting [8]); 99.2% (active) in experiment [6] (at 50.0 µM).

Turning to `C#CC(O)(CC)CC`, the growth inhibition in experiment [1] (setting [7]) is -4%; in experiment [1] (setting [8]) it was 10%; in experiment [1] (at 50.0 µM) it was 69.1%; in experiment [2] (setting [7]), 0%; in experiment [2] (setting [8]), -4%; in experiment [2] (at 50.0 µM), 13.4%. Also, the growth inhibition was -3% in experiment [3] (setting [7]); -2% in experiment [3] (setting [8]); 77.1% (active) in experiment [3] (at 50.0 µM); -6% in experiment [4] (setting [7]); -5% in experiment [4] (setting [8]); 3.5% in experiment [4] (at 50.0 µM). Further, the growth inhibition in experiment [5] (setting [7]) is -1%; in experiment [5] (setting [8]) it was 2%; in experiment [5] (at 50.0 µM), 38.8%; in experiment [6] (setting [7]) it was -1%; in experiment [6] (setting [8]), 9%; in experiment [6] (at 50.0 µM), 73.5% (active).

`CC1=C/C(=C2/N=C(N(C)C)SS2)C(C)=N1`: the growth inhibition in experiment [1] (setting [7]) is 11%; in experiment [1] (setting [8]) it was 78% (active); in experiment [1] (at 50.0 µM) it was 13.2%; in experiment [2] (setting [7]), 1%; in experiment [2] (setting [8]) it was 48%; in experiment [2] (at 50.0 µM), -0.9%. The growth inhibition is 31% in experiment [3] (setting [7]); 88% (active) in experiment [3] (setting [8]); 8.85% in experiment [3] (at 50.0 µM); 9% in experiment [4] (setting [7]); 48% in experiment [4] (setting [8]); 15.4% in experiment [4] (at 50.0 µM). Further, the growth inhibition in experiment [5] (setting [7]) was 23%; in experiment [5] (setting [8]) it was 66%; in experiment [5] (at 50.0 µM), 43.9%; in experiment [6] (setting [7]), 5%; in experiment [6] (setting [8]), 71% (active); in experiment [6] (at 50.0 µM), 16.7%.

As to `O=C(CCCc1ccccc1)[O][Hg][c]1ccccc1`, the growth inhibition is 99% (active) in experiment [1] (setting [7]); 99% (active) in experiment [1] (setting [8]); 99.7% (active) in experiment [1] (at 50.0 µM); 100% (active) in experiment [2] (setting [7]); 99% (active) in experiment [2] (setting [8]); 99.7% (active) in experiment [2] (at 50.0 µM). Also, the growth inhibition in experiment [3] (setting [7]) is 98% (active); in experiment [3] (setting [8]), 99% (active); in experiment [3] (at 50.0 µM), 99.6% (active); in experiment [4] (setting [7]), 99% (active); in experiment [4] (setting [8]) it was 99% (active); in experiment [4] (at 50.0 µM) it was 99.2% (active). Besides, the growth inhibition in experiment [5] (setting [7]) is 99% (active); in experiment [5] (setting [8]), 99% (active); in experiment [5] (at 50.0 µM), 99.2% (active); in experiment [6] (setting [7]) it was 99% (active); in experiment [6] (setting [8]) it was 99% (active); in experiment [6] (at 50.0 µM), 99% (active).

Turning to `S=P(OC1CC2CCC1C2)(c1ccccc1)c1ccccc1` (configuration not stated), the growth inhibition is 83% (active) in experiment [1] (setting [7]); 98% (active) in experiment [1] (setting [8]); -15.2% in experiment [1] (at 50.0 µM); 90% (active) in experiment [2] (setting [7]); 99% (active) in experiment [2] (setting [8]); 4.1% in experiment [2] (at 50.0 µM). In addition, the growth inhibition in experiment [3] (setting [7]) was 86% (active); in experiment [3] (setting [8]) it was 97% (active); in experiment [3] (at 50.0 µM), -0.75%; in experiment [4] (setting [7]), 87% (active); in experiment [4] (setting [8]), 98% (active); in experiment [4] (at 50.0 µM), 30.4%. Moreover, the growth inhibition in experiment [5] (setting [7]) is 88% (active); in experiment [5] (setting [8]), 97% (active); in experiment [5] (at 50.0 µM), -10.6%; in experiment [6] (setting [7]) it was 91% (active); in experiment [6] (setting [8]) it was 99% (active); in experiment [6] (at 50.0 µM), 1.2%.

In the case of `O=C(N/N=C(/CCN1CCCC1)CC(c1ccccc1)c1c(O)c2ccccc2oc1=O)c1ccncc1` (configuration not stated), the growth inhibition is 15% in experiment [1] (setting [7]); 15% in experiment [1] (setting [8]); 83.3% (active) in experiment [1] (at 50.0 µM); -4% in experiment [2] (setting [7]); -4% in experiment [2] (setting [8]); 80% (active) in experiment [2] (at 50.0 µM). Besides, the growth inhibition in experiment [3] (setting [7]) was -1%; in experiment [3] (setting [8]), -1%; in experiment [3] (at 50.0 µM) it was 85.1% (active); in experiment [4] (setting [7]) it was -1%; in experiment [4] (setting [8]) it was -1%; in experiment [4] (at 50.0 µM), 82.3% (active). Also, the growth inhibition is 0% in experiment [5] (setting [7]); 0% in experiment [5] (setting [8]); 81.3% (active) in experiment [5] (at 50.0 µM); 14% in experiment [6] (setting [7]); 14% in experiment [6] (setting [8]); 81.2% (active) in experiment [6] (at 50.0 µM).
